Where “and” joins values, the source holds several entries; their conditions need not be identical. Equal entries are not always repeated. In all, about 5,500 compounds went through this assay and about 2,000 (36%) were called active. About 18% were inconclusive and are not listed. Cut-off read from the data, not from the text of the source: active = normalized growth mostly below about 0.91 (no sharp cut-off); inconclusive = no clear call, values can overlap the other calls; inactive = mostly above about 0.92. The list shows a part of the results.
Assay: chemical genetic growth profiling, strain panel (AID 1159580);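 note: tested at 20 µM; growth read once vehicle control cultures reached saturation at 30 °C; 1 = growth at the plate median or of vehicle wells; lower values mean less growth of the strain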
Conditions: growth OD

Measured: normalized growth

NCCc1ccc(O)cc1
inactive: S. cerevisiae deletion strains, locus YJR075W, strain HOC1, stronger effect = lower value 1.01 | S. cerevisiae deletion strains, locus YKL009W, strain mrt4, stronger effect = lower value 0.992 | S. cerevisiae deletion strains, locus YKL068W, stronger effect = lower value 0.994 | S. cerevisiae deletion strains, locus YKL085W, strain MDH1 (second series), stronger effect = lower value 0.996 | S. cerevisiae deletion strains, locus YKL085W, strain MDH1, stronger effect = lower value 0.996 | S. cerevisiae deletion strains, locus YKL160W, strain elf1, stronger effect = lower value 1.01 | S. cerevisiae deletion strains, locus YKL190W, strain CNB1, stronger effect = lower value 1.01 | S. cerevisiae deletion strains, locus YKR001C, strain vps1, stronger effect = lower value 0.978 | S. cerevisiae deletion strains, locus YKR026C, strain gcn3, stronger effect = lower value 0.972 | S. cerevisiae deletion strains, locus YKR091W, strain srl3, stronger effect = lower value 0.986 | S. cerevisiae deletion strains, locus YLL001W, strain dnm1, stronger effect = lower value 0.982 | S. cerevisiae deletion strains, locus YLL026W, stronger effect = lower value 0.985 | S. cerevisiae deletion strains, locus YLL041C, strain sdh2, stronger effect = lower value 0.978 | S. cerevisiae deletion strains, locus YLR027C, strain aat2, stronger effect = lower value 0.984 | S. cerevisiae deletion strains, locus YLR039C, strain RIC1, stronger effect = lower value 1.02 | S. cerevisiae deletion strains, locus YLR058C, strain SHM2, stronger effect = lower value 1.01 | S. cerevisiae deletion strains, locus YLR102C, strain apc9, stronger effect = lower value 0.999 | S. cerevisiae deletion strains, locus YLR113W, strain HOG1, stronger effect = lower value 0.973 | S. cerevisiae deletion strains, locus YLR221C, strain rsa3, stronger effect = lower value 0.951 | S. cerevisiae deletion strains, locus YLR258W, strain gsy2, stronger effect = lower value 0.985 | S. cerevisiae deletion strains, locus YLR262C, strain YPT6 (second series), stronger effect = lower value 0.976 | S. cerevisiae deletion strains, locus YLR262C, strain YPT6, stronger effect = lower value 1.02 | S. cerevisiae deletion strains, locus YLR268W, strain sec22, stronger effect = lower value 0.993 | S. cerevisiae deletion strains, locus YLR320W, strain mms22, stronger effect = lower value 0.962 | S. cerevisiae deletion strains, locus YLR330W, strain CHS5, stronger effect = lower value 1.01 | S. cerevisiae deletion strains, locus YLR342W, strain FKS1 (second series), stronger effect = lower value 1 | S. cerevisiae deletion strains, locus YLR342W, strain FKS1, stronger effect = lower value 0.98 | S. cerevisiae deletion strains, locus YLR357W, strain rsc2, stronger effect = lower value 0.956 | S. cerevisiae deletion strains, locus YLR370C, strain arc18, stronger effect = lower value 0.984 | S. cerevisiae deletion strains, locus YLR371W, strain rom2, stronger effect = lower value 0.981 | S. cerevisiae deletion strains, locus YLR384C, strain iki3, stronger effect = lower value 0.958 | S. cerevisiae deletion strains, locus YLR418C, strain cdc73, stronger effect = lower value 1.02 | S. cerevisiae deletion strains, locus YML016C, strain PPZ1, stronger effect = lower value 1 | S. cerevisiae deletion strains, locus YML032C, strain rad52, stronger effect = lower value 1.02 | S. cerevisiae deletion strains, locus YML120C, strain ndi1, stronger effect = lower value 0.994 | S. cerevisiae deletion strains, locus YML124C, strain tub3, stronger effect = lower value 1 | S. cerevisiae deletion strains, locus YMR058W, strain fet3, stronger effect = lower value 0.973 | S. cerevisiae deletion strains, locus YMR078C, strain ctf18, stronger effect = lower value 0.99 | S. cerevisiae deletion strains, locus YMR125W, strain sto1, stronger effect = lower value 0.989 | S. cerevisiae deletion strains, locus YMR129W, stronger effect = lower value 0.973 | S. cerevisiae deletion strains, locus YMR205C, strain PFK2, stronger effect = lower value 1.01 | S. cerevisiae deletion strains, locus YMR223W, strain ubp8, stronger effect = lower value 1.01 | S. cerevisiae deletion strains, locus YMR231W, strain pep5, stronger effect = lower value 0.97 | S. cerevisiae deletion strains, locus YMR263W, strain SAP30, stronger effect = lower value 1.01 and 1 | S. cerevisiae deletion strains, locus YMR307W, strain GAS1, stronger effect = lower value 0.979 and 1.01 | S. cerevisiae deletion strains, locus YNL067W, strain RPL9B, stronger effect = lower value 1.01 | S. cerevisiae deletion strains, locus YNL071W, strain lat1, stronger effect = lower value 0.989 | S. cerevisiae deletion strains, locus YNL153C, strain GIM3, stronger effect = lower value 1.01 and 1.04 | S. cerevisiae deletion strains, locus YNL175C, strain NOP13, stronger effect = lower value 1.03 | S. cerevisiae deletion strains, locus YNL183C, strain NPR1, stronger effect = lower value 0.953 | S. cerevisiae deletion strains, locus YNL197C, strain WHI3, stronger effect = lower value 1 | S. cerevisiae deletion strains, locus YNL209W, strain ssb2, stronger effect = lower value 1 | S. cerevisiae deletion strains, locus YNL224C, strain SQS1, stronger effect = lower value 1 | S. cerevisiae deletion strains, locus YNL233W, strain BNI4, stronger effect = lower value 1 | S. cerevisiae deletion strains, locus YNL250W, strain rad50, stronger effect = lower value 0.995 | S. cerevisiae deletion strains, locus YNL271C, strain bni1, stronger effect = lower value 0.993 | S. cerevisiae deletion strains, locus YNL298W, strain CLA4, stronger effect = lower value 1 | S. cerevisiae deletion strains, locus YNL307C, strain MCK1, stronger effect = lower value 1.02 | S. cerevisiae deletion strains, locus YNL322C, strain KRE1 (second series), stronger effect = lower value 0.992 | S. cerevisiae deletion strains, locus YNL322C, strain KRE1, stronger effect = lower value 1 and 0.993 | S. cerevisiae deletion strains, locus YNR049C, strain mso1, stronger effect = lower value 0.98 | S. cerevisiae deletion strains, locus YNR052C, strain pop2, stronger effect = lower value 0.988 | S. cerevisiae deletion strains, locus YOL012C, strain htz1 0.829 | S. cerevisiae deletion strains, locus YOL147C, strain pex11, stronger effect = lower value 1 | S. cerevisiae deletion strains, locus YOR001W, strain rrp6, stronger effect = lower value 0.927 | S. cerevisiae deletion strains, locus YOR061W, strain CKA2, stronger effect = lower value 1.01 | S. cerevisiae deletion strains, locus YOR069W, strain VPS5, stronger effect = lower value 1 | S. cerevisiae deletion strains, locus YOR070C, strain gyp1, stronger effect = lower value 0.963 | S. cerevisiae deletion strains, locus YOR080W, strain dia2, stronger effect = lower value 0.968 | S. cerevisiae deletion strains, locus YOR083W, strain WHI5 (second series), stronger effect = lower value 1.03 | S. cerevisiae deletion strains, locus YOR083W, strain WHI5, stronger effect = lower value 1.01 | S. cerevisiae deletion strains, locus YOR106W, strain vam3, stronger effect = lower value 1.02 | S. cerevisiae deletion strains, locus YOR136W, strain idh2, stronger effect = lower value 0.996 | S. cerevisiae deletion strains, locus YOR144C, strain elg1, stronger effect = lower value 0.992 | S. cerevisiae deletion strains, locus YOR184W, strain ser1, stronger effect = lower value 1 | S. cerevisiae deletion strains, locus YOR231W, strain MKK1, stronger effect = lower value 0.963 | S. cerevisiae deletion strains, locus YOR265W, strain rbl2, stronger effect = lower value 1 | S. cerevisiae deletion strains, locus YOR270C, strain vph1, stronger effect = lower value 0.964 | S. cerevisiae deletion strains, locus YOR290C, strain snf2, stronger effect = lower value 1 | S. cerevisiae deletion strains, locus YOR316C, strain cot1, stronger effect = lower value 1 | S. cerevisiae deletion strains, locus YPL051W, strain arl3, stronger effect = lower value 0.987 | S. cerevisiae deletion strains, locus YPL055C, strain LGE1, stronger effect = lower value 1.01 | S. cerevisiae deletion strains, locus YPL078C, strain atp4, stronger effect = lower value 0.997 | S. cerevisiae deletion strains, locus YPL106C, strain sse1, stronger effect = lower value 0.987 | S. cerevisiae deletion strains, locus YPL240C, strain hsp82, stronger effect = lower value 0.976 | S. cerevisiae deletion strains, locus YPL241C, strain CIN2, stronger effect = lower value 1.01 and 1 | S. cerevisiae deletion strains, locus YPL256C, strain CLN2, stronger effect = lower value 0.953 | S. cerevisiae deletion strains, locus YPR119W, strain clb2, stronger effect = lower value 0.992 | S. cerevisiae deletion strains, locus YPR141C, strain kar3, stronger effect = lower value 0.996 | S. cerevisiae deletion strains, locus YPR163C, strain tif3, stronger effect = lower value 1.01 | S. cerevisiae deletion strains, locus YPR167C, strain met16, stronger effect = lower value 1.01 | S. cerevisiae deletion strains, strain wtn01, stronger effect = lower value 0.984 | S. cerevisiae strains, strain wild type, stronger effect = lower value 1
active: S. cerevisiae deletion strains, locus YNL248C, strain rpa49, stronger effect = lower value 0.856
